108 sequences from the supplement of paper PMC12636033 can be followed below.

± gives the standard deviation of the averaged measurements. Whole data set: some 33,000 sequences, median “E-score (rank enrichment, -0.5 to 0.5)” near -0.0028, cut for the highest 2% near 0.23. Many of the other results were omitted from the sample, so the highest values are more common in it than they were.

The experiment deals with 2Sb-muMax20 (muMax20 with two 1,3-bis(methyl)benzene Cys staples, A13C/A17C and Q88C/A92C, C-terminal Lys). The experiment can be described thus: PBM 8-mer E-score (E-score (rank enrichment, -0.5 to 0.5)); higher = stronger preferential binding. The protocol: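 Protein binding microarray (universal PBM chip covering all 10-mers in fixed probe flanks) with chemically synthesized human Max(13-93) bHLH-LZ analogs (not full-length Max) bearing noncanonical residues (hArg, Tha, Aib, Nle at 65) and aromatic Cys staples. Read-out per 8-mer (and its reverse complement): E-score (rank-based enrichment, -0.5 to 0.5) and Z-score of median probe intensity.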
Turning to CCGCCCCG, the “PBM 8-mer E-score” value is 0.287 ± 0.1.

Take ATGCGAGA: the “PBM 8-mer E-score” value is -0.0394 ± 0.1.

Consider ACCCCCAT, for which the “PBM 8-mer E-score” value was -0.188 ± 0.066.

For the sequence AGCACCTC, the “PBM 8-mer E-score” value is 0.00592 ± 0.042.

Take GCACGTAC: the “PBM 8-mer E-score” value was found to be 0.0889 ± 0.026.

Consider ACTTGTTA, for which the “PBM 8-mer E-score” value was 0.173 ± 0.0031.

On to AGATAACG, for which the “PBM 8-mer E-score” value came out at 0.259 ± 0.041.

AGGGTGGA: the “PBM 8-mer E-score” value was -0.0307 ± 0.022.

As for ATAACATA, the “PBM 8-mer E-score” value was found to be 0.2304 ± 0.0015.

For the sequence AAATAGAT, the “PBM 8-mer E-score” value came to 0.24 ± 0.044.

Take CCTCATTC: the “PBM 8-mer E-score” value was found to be 0.0874 ± 0.052.

As for AACAATGG, the “PBM 8-mer E-score” value is 0.0925 ± 0.024.

Consider CGTATATA, for which the “PBM 8-mer E-score” value came to 0.185 ± 0.0076.

As to AACGTGGC, the “PBM 8-mer E-score” value is 0.192 ± 0.021.

CGGGGTAA: the “PBM 8-mer E-score” value was 0.19 ± 0.055.

ATAGGTAA: the “PBM 8-mer E-score” value was 0.0236 ± 0.0059.

As for CACCCCAA, the “PBM 8-mer E-score” value is 0.292 ± 0.059.

For CTCATGTA, the “PBM 8-mer E-score” value was 0.0268 ± 0.039.

As to ATGCGAGG, the “PBM 8-mer E-score” value was determined as 0.2342 ± 0.0017.

In the case of AGAAGTAA, the “PBM 8-mer E-score” value amounted to 0.141 ± 0.011.

Take CATTGGAC: the “PBM 8-mer E-score” value was -0.164 ± 0.097.

For the sequence GTAGAAAA, the “PBM 8-mer E-score” value amounted to 0.0997 ± 0.012.

On to CCTCTACA, for which the “PBM 8-mer E-score” value stood at 0.0181 ± 0.028.

On to CCTTTTTC, for which the “PBM 8-mer E-score” value came out at 0.0688 ± 0.1.

In the case of AAAAGTAT, the “PBM 8-mer E-score” value was 0.083 ± 0.012.

Turning to CCCCGCCG, the “PBM 8-mer E-score” value is 0.161 ± 0.13.

As to AACAATGC, the “PBM 8-mer E-score” value came to 0.23 ± 0.044.

For ACCTATAC, the “PBM 8-mer E-score” value was 0.0485 ± 0.061.

Consider AGGGGCTG, for which the “PBM 8-mer E-score” value turned out to be 0.252 ± 0.036.

CCACTTAA: the “PBM 8-mer E-score” value was determined as 0.0781 ± 0.04.

In the case of AGGAGGGC, the “PBM 8-mer E-score” value is -0.0974 ± 0.038.

Turning to ATTATTTG, the “PBM 8-mer E-score” value was 0.197 ± 0.0069.

Regarding TACATCGA, the “PBM 8-mer E-score” value came out at 0.106 ± 0.022.

With CTTAGGCA, the “PBM 8-mer E-score” value was -0.203 ± 0.024.

Turning to GCCCCATA, the “PBM 8-mer E-score” value worked out at 0.356 ± 0.039.

For the sequence GGCCCATA, the “PBM 8-mer E-score” value worked out at -0.0795 ± 0.036.

In the case of TGCGAGCA, the “PBM 8-mer E-score” value was 0.146 ± 0.052.

ACCTGTCC: the “PBM 8-mer E-score” value is 0.0598 ± 0.062.

Consider ACCTCTGA, for which the “PBM 8-mer E-score” value worked out at -0.0896 ± 0.0083.

In the case of CCCCTAAA, the “PBM 8-mer E-score” value is 0.0345 ± 0.052.

Turning to CAAAGCAA, the “PBM 8-mer E-score” value amounted to 0.173 ± 0.058.

For the sequence CAGTCTGG, the “PBM 8-mer E-score” value was found to be -0.18 ± 0.038.

Turning to ACGATCGC, the “PBM 8-mer E-score” value was 0.0439 ± 0.021.

As to TCCGTCCA, the “PBM 8-mer E-score” value is -0.0552 ± 0.013.

On to ACTATAGA, for which the “PBM 8-mer E-score” value is 0.118 ± 0.11.

For CCTGAGCC, the “PBM 8-mer E-score” value was -0.241 ± 0.074.

Regarding CGACTCAC, the “PBM 8-mer E-score” value is -0.236 ± 0.04.

In the case of ACCCCACC, the “PBM 8-mer E-score” value was 0.22 ± 0.074.

On to TAACACAA, for which the “PBM 8-mer E-score” value was determined as 0.232 ± 0.058.

In the case of ACACAAGA, the “PBM 8-mer E-score” value stood at 0.0809 ± 0.01.

On to ATGAAATC, for which the “PBM 8-mer E-score” value worked out at 0.137 ± 0.039.

On to GGGGCTAA, for which the “PBM 8-mer E-score” value turned out to be 0.0894 ± 0.033.

In the case of ATTGTATA, the “PBM 8-mer E-score” value is 0.273 ± 0.017.

In the case of CTTGTTTC, the “PBM 8-mer E-score” value is 0.169 ± 0.026.

In the case of GACAATGC, the “PBM 8-mer E-score” value was 0.0134 ± 0.02.

In the case of CATAGACA, the “PBM 8-mer E-score” value is 0.0657 ± 0.028.

For the sequence ATAAACAC, the “PBM 8-mer E-score” value was found to be 0.0999 ± 0.056.

For the sequence ATTTAGCG, the “PBM 8-mer E-score” value was 0.0611 ± 0.079.

For ACATATAT, the “PBM 8-mer E-score” value turned out to be 0.255 ± 0.024.

With GCTCTGCA, the “PBM 8-mer E-score” value came to -0.0815 ± 0.037.

For the sequence AAGGCACT, the “PBM 8-mer E-score” value came out at 0.0491 ± 0.026.

On to GGAGGTTA, for which the “PBM 8-mer E-score” value turned out to be 0.0654 ± 0.011.

In the case of AGTAAGTG, the “PBM 8-mer E-score” value was 0.2306 ± 0.0021.

For the sequence ACTTAAGC, the “PBM 8-mer E-score” value was -0.134 ± 0.061.

With CTCCCCTC, the “PBM 8-mer E-score” value was 0.147 ± 0.072.

For the sequence ATAAATAA, the “PBM 8-mer E-score” value stood at 0.111 ± 0.012.

In the case of GATGAATC, the “PBM 8-mer E-score” value was determined as 0.06 ± 0.071.

With CCATGGGG, the “PBM 8-mer E-score” value is -0.134 ± 0.03.

AATACTCA: the “PBM 8-mer E-score” value was found to be 0.102 ± 0.013.

In the case of CGGCACAG, the “PBM 8-mer E-score” value was -0.151 ± 0.028.

Take ACCTTCAC: the “PBM 8-mer E-score” value is 0.016 ± 0.0064.

Consider ATCACCCA, for which the “PBM 8-mer E-score” value is 0.0137 ± 0.037.

In the case of CTTAGCCA, the “PBM 8-mer E-score” value is -0.0016 ± 0.011.

In the case of GAGGGTCA, the “PBM 8-mer E-score” value stood at -0.00483 ± 0.032.

Take AGCCTCAG: the “PBM 8-mer E-score” value is -0.0843 ± 0.053.

In the case of GACCCCAC, the “PBM 8-mer E-score” value was 0.0665 ± 0.09.

For the sequence ATGTAGTG, the “PBM 8-mer E-score” value worked out at 0.156 ± 0.049.

Turning to TCCGAGCA, the “PBM 8-mer E-score” value amounted to -0.1624 ± 0.00048.

Take CATGGCAA: the “PBM 8-mer E-score” value worked out at -0.0308 ± 0.0076.

Take TTAGCAAA: the “PBM 8-mer E-score” value was determined as 0.1884 ± 0.00076.

With ATCTGTCC, the “PBM 8-mer E-score” value was 0.0828 ± 0.032.

On to AAAGGTAG, for which the “PBM 8-mer E-score” value is 0.176 ± 0.01.

As to CCCCGTCA, the “PBM 8-mer E-score” value is 0.0912 ± 0.04.

As for CCTCGACG, the “PBM 8-mer E-score” value turned out to be -0.141 ± 0.026.

CCACGTTC: the “PBM 8-mer E-score” value is 0.0604 ± 0.011.

On to TACGAAGA, for which the “PBM 8-mer E-score” value was found to be 0.16 ± 0.034.

For the sequence TGATTGCA, the “PBM 8-mer E-score” value was found to be 0.2879 ± 0.0004.

In the case of AACAGAAA, the “PBM 8-mer E-score” value came out at 0.0674 ± 0.036.

With AGCATGCA, the “PBM 8-mer E-score” value was 0.3172 ± 0.00083.

In the case of TAACGTAA, the “PBM 8-mer E-score” value was found to be -0.00578 ± 0.0029.

As for AATACAAG, the “PBM 8-mer E-score” value was 0.243 ± 0.066.

In the case of CCGTGATA, the “PBM 8-mer E-score” value amounted to -0.132 ± 0.043.

For the sequence GCTAATTA, the “PBM 8-mer E-score” value worked out at 0.235 ± 0.039.

Consider GGGGATAC, for which the “PBM 8-mer E-score” value is 0.0267 ± 0.0099.

In the case of AAATAATG, the “PBM 8-mer E-score” value stood at 0.2315 ± 0.002.

For the sequence TACGTGGA, the “PBM 8-mer E-score” value was determined as 0.0786 ± 0.0068.

With CACAACAC, the “PBM 8-mer E-score” value was 0.219 ± 0.035.

Turning to AACAGTCC, the “PBM 8-mer E-score” value was -0.0613 ± 0.014.

Take AACATACG: the “PBM 8-mer E-score” value was found to be 0.273 ± 0.019.

With TAACATAA, the “PBM 8-mer E-score” value was 0.217 ± 0.058.

Take ATATAGCC: the “PBM 8-mer E-score” value worked out at 0.234 ± 0.01.

With AGTATATC, the “PBM 8-mer E-score” value amounted to 0.106 ± 0.013.

Take AAAGTGCA: the “PBM 8-mer E-score” value is 0.0798 ± 0.0049.

For ACTTACTA, the “PBM 8-mer E-score” value stood at 0.258 ± 0.042.

In the case of AAGCCGTG, the “PBM 8-mer E-score” value was -0.228 ± 0.057.

Turning to TAACGCGA, the “PBM 8-mer E-score” value was 0.0123 ± 0.0097.

As to AGGGTGGC, the “PBM 8-mer E-score” value is 0.0374 ± 0.1.

Take GCAATTCC: the “PBM 8-mer E-score” value was -0.0345 ± 0.025.
